Experiments:
Assay in all cases: DAPPL (digital affinity profiling via proximity ligation, sequencing); 10 mM Tris-HCl pH 7.5, 50 mM NaCl, 1 mM DTT, 4% glycerol, room temperature, 30 min; GST-TFs on glutathione beads, 16-mer random dsDNA library, 0.1% formaldehyde crosslink after washing; high values mean tight binding
Details in all cases: protein: recombinant; tags: N-terminal GST; dsDNA, one strand shown
GABPA = target: T1, GABPA (Homo sapiens, UniProt Q06546 1-454)
T1 sequence: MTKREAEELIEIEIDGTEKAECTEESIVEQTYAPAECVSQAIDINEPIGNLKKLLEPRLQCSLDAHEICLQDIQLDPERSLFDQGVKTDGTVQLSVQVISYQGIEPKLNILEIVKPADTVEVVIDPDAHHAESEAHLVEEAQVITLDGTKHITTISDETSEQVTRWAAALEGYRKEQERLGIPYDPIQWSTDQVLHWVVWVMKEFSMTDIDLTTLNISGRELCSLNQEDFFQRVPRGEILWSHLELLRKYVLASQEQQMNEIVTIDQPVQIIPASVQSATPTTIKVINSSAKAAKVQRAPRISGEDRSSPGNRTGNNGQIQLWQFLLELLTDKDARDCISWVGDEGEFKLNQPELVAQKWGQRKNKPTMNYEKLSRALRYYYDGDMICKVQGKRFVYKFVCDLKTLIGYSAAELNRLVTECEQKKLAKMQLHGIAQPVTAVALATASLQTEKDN
Procedure, shortened: (§1)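 Human transcription factors fused to GST were expressed in yeast, captured on glutathione beads, given DNA barcodes and pooled with a GST-only negative control. Pools were incubated with 200 nmole of a 16-mer random double-stranded DNA library in Tris/NaCl/DTT/glycerol buffer at room temperature for 30 min. They were then washed, crosslinked with 0.1% formaldehyde, proximity-ligated (BsaI/T4 ligase, 1 h, 37 °C), PCR-amplified and sequenced on an Illumina NextSeq500. Binding signal is each 6-mer's read frequency for a factor divided by its frequency for the GST control.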

FEV = target: T2, FEV (Homo sapiens, UniProt Q99581 1-238)
T2 sequence: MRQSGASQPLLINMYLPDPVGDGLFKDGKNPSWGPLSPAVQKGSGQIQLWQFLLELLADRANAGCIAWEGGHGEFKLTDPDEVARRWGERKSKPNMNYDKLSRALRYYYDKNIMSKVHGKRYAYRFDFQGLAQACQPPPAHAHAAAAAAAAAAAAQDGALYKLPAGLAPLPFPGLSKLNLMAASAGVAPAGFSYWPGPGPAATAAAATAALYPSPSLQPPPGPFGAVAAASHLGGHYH
Procedure, shortened: as §1

ETV5 = ETV5 (Homo sapiens, UniProt P41161 1-510)
Procedure, shortened: as §1

ELF4 = ELF4 (Homo sapiens, UniProt Q99607 1-663)
Procedure, shortened: as §1

ETV7 = target: T3, ETV7 (Homo sapiens, UniProt Q9Y603 1-341)
T3 sequence: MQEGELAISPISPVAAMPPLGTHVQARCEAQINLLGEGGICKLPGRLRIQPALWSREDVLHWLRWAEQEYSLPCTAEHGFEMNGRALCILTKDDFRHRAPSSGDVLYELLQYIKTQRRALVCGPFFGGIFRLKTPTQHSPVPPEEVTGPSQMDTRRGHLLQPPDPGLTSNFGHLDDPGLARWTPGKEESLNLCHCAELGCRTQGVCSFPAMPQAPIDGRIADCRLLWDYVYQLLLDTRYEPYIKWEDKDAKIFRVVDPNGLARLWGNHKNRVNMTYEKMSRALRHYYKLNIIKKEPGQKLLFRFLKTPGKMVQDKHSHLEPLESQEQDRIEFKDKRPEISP
Procedure, shortened: as §1

ELK1 = target: T4, ELK1 (Homo sapiens, UniProt P19419 1-428)
T4 sequence: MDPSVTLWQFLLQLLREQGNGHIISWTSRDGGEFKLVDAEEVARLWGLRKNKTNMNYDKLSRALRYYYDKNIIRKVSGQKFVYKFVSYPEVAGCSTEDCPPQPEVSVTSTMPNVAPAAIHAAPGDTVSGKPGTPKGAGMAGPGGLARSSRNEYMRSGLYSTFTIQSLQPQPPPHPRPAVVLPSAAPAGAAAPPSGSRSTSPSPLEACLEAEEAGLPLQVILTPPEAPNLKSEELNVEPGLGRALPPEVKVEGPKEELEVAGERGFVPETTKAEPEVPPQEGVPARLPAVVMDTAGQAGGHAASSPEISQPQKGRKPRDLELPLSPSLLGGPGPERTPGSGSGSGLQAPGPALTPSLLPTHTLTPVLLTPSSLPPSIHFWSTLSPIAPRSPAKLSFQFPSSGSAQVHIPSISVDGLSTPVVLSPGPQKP
Procedure, shortened: as §1

ERG = target: T5, ERG (Homo sapiens, UniProt P11308 1-479)
T5 sequence: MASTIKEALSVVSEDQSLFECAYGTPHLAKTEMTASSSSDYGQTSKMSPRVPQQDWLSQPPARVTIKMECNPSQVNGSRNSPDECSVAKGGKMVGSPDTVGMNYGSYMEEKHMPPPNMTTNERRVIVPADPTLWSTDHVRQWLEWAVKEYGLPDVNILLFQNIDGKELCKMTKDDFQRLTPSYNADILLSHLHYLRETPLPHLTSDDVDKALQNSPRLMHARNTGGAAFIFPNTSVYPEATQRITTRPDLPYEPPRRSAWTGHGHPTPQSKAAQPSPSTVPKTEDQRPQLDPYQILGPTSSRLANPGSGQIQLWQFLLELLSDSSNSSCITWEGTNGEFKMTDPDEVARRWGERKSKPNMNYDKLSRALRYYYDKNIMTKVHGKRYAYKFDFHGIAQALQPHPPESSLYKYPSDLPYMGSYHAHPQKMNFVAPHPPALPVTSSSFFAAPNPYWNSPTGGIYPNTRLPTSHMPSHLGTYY
Procedure, shortened: as §1

EHF = target: T6, EHF (Homo sapiens, UniProt Q9NZC4 1-300)
T6 sequence: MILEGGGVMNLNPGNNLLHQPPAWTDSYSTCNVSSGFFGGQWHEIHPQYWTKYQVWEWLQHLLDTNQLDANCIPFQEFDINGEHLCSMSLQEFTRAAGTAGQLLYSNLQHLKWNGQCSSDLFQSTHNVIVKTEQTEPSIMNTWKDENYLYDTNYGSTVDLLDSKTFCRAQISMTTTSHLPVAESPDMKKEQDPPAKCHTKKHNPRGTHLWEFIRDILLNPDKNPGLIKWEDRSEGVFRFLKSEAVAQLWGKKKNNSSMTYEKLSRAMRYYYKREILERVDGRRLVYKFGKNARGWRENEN
Procedure, shortened: as §1

SPIB = SPIB (Homo sapiens, UniProt Q01892 1-262)
Procedure, shortened: as §1

ELK3 = target: T7, ELK3 (Homo sapiens, UniProt P41970 1-407)
T7 sequence: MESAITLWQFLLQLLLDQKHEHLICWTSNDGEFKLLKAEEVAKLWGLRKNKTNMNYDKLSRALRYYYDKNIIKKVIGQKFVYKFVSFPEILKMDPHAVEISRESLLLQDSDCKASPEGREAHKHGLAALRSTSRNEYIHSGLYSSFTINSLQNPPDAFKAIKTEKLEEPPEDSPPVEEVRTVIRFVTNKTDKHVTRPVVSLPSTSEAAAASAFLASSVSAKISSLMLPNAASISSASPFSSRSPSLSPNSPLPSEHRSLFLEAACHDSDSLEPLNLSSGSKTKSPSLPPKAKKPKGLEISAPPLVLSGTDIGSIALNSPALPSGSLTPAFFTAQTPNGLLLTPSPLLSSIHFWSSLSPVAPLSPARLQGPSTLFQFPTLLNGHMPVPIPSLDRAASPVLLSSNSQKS
Procedure, shortened: as §1

ELF3 = target: T8, ELF3 (Homo sapiens, UniProt P78545 1-371)
T8 sequence: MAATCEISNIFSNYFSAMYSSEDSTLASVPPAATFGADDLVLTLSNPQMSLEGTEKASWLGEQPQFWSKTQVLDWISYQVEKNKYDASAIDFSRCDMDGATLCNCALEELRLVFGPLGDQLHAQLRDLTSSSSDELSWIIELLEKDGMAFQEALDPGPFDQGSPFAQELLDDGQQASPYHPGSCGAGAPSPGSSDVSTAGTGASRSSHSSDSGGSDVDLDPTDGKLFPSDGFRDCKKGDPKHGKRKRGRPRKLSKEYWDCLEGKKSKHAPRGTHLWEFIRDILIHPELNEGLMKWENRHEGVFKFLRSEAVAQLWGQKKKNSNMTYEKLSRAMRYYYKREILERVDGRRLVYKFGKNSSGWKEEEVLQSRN
Procedure, shortened: as §1

ETV1 = ETV1 (Homo sapiens, UniProt P50549 1-477)
Procedure, shortened: as §1

ETS2 = target: T9, ETS2 (Homo sapiens, UniProt P15036 1-469)
T9 sequence: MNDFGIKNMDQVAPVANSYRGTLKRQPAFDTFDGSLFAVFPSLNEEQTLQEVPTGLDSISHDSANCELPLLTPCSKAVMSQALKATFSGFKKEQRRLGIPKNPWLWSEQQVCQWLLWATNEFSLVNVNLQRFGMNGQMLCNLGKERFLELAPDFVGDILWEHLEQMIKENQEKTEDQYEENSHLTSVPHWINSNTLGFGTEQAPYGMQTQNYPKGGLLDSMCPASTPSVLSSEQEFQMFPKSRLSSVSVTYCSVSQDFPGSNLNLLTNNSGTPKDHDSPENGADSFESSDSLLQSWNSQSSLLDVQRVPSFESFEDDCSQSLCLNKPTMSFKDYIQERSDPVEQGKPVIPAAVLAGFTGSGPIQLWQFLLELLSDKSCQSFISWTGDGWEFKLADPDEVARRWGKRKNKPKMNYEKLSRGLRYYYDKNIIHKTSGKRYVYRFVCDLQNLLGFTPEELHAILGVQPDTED
Procedure, shortened: as §1

SPDEF = target: T10, SPDEF (Homo sapiens, UniProt O95238 1-335)
T10 sequence: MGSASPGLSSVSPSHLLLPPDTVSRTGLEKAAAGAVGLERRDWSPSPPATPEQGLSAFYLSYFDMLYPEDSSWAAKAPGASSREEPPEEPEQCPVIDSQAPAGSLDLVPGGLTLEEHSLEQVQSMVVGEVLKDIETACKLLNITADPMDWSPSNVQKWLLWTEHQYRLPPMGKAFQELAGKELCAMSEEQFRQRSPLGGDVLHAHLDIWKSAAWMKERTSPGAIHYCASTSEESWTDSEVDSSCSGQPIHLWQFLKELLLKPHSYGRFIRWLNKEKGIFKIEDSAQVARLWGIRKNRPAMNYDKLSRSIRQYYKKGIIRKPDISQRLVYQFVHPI
Procedure, shortened: as §1

ETV3 = target: T11, ETV3 (Homo sapiens, UniProt P41162-2 1-143)
T11 sequence: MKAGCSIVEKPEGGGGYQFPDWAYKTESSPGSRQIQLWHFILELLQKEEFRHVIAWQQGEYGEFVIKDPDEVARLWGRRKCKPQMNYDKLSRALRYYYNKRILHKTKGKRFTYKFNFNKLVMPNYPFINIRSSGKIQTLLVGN
Procedure, shortened: as §1

ETV6 = ETV6 (Homo sapiens, UniProt P41212 1-452)
Procedure, shortened: as §1

Sequence of ETV5 (P41161 whole entry): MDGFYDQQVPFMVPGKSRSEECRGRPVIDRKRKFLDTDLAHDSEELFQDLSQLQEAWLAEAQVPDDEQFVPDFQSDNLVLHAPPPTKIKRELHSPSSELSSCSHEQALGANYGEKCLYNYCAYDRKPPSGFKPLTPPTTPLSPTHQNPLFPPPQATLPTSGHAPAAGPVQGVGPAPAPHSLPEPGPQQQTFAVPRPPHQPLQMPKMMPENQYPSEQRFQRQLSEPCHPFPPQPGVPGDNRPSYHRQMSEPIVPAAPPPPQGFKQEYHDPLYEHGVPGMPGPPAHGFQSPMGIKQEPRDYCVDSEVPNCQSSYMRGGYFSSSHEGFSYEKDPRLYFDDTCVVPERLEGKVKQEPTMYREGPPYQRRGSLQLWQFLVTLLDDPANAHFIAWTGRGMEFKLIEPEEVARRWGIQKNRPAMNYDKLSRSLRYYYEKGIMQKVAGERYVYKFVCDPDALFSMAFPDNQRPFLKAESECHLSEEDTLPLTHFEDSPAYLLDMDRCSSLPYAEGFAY
Sequence of ELF4 (Q99607 whole entry): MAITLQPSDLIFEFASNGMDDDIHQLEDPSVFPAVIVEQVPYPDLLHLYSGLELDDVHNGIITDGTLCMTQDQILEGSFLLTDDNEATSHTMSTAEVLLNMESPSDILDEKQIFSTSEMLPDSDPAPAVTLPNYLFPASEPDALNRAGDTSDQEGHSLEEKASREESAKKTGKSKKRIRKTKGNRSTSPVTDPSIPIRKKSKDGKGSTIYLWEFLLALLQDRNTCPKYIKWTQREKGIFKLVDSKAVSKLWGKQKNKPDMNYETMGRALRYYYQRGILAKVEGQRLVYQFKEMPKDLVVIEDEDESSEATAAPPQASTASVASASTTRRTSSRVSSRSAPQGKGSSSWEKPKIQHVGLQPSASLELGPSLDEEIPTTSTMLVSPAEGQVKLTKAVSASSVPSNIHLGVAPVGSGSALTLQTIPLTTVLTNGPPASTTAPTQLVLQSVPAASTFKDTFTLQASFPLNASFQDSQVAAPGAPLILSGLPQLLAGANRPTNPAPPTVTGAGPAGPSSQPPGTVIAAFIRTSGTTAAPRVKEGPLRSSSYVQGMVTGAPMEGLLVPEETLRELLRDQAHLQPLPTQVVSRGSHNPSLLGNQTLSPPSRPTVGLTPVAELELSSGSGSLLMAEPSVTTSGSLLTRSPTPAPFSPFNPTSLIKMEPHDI
Sequence of ETV6 (P41212 whole entry): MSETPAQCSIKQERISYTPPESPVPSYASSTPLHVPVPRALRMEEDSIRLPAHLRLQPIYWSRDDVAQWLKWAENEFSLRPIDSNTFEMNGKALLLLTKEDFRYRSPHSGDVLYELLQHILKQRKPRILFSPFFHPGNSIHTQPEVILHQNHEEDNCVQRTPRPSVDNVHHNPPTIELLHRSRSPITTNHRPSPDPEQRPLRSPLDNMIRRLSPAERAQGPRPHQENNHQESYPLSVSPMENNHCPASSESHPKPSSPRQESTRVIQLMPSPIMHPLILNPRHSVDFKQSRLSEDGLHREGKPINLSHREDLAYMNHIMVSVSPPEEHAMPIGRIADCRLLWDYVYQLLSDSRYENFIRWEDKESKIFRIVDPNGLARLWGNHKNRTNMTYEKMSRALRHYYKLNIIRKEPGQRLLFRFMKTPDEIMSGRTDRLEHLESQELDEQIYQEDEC
Sequence of SPIB (Q01892 whole entry): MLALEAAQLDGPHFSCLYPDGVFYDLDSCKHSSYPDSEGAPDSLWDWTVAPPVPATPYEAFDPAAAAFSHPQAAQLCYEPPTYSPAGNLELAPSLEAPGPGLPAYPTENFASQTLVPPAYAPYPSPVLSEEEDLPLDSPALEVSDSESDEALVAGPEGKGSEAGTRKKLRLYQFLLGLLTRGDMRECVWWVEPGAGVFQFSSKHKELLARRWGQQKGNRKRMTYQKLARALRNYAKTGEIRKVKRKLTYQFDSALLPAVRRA
Sequence of ETV1 (P50549 whole entry): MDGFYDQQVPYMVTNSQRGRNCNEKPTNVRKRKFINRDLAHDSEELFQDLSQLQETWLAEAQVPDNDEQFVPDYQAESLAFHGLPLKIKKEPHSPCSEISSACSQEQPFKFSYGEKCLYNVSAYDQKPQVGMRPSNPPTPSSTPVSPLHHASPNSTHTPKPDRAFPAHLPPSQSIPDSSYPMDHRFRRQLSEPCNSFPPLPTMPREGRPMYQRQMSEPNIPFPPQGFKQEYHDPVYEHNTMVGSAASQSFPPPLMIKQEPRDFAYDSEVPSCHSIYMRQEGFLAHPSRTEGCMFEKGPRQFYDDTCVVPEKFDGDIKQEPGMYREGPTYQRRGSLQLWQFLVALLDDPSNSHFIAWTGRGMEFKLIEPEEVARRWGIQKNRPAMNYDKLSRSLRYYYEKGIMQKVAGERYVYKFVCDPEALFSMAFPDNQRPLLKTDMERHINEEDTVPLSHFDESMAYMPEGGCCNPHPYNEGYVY

Sequence | binding signal (GABPA) | binding signal (FEV) | binding signal (ETV5) | binding signal (ELF4) | binding signal (ETV7) | binding signal (ELK1) | binding signal (ERG) | binding signal (EHF) | binding signal (SPIB) | binding signal (ELK3) | binding signal (ELF3) | binding signal (ETV1) | binding signal (ETS2) | binding signal (SPDEF) | binding signal (ETV3) | binding signal (ETV6)
TAGGCC | 1.02 fold enrichment (6-mer frequency, TF over GST control) | 1.05 fold enrichment (6-mer frequency, TF over GST control) | 1.05 fold enrichment (6-mer frequency, TF over GST control) | 1.01 fold enrichment (6-mer frequency, TF over GST control) | 1.03 fold enrichment (6-mer frequency, TF over GST control) |  |  |  |  |  |  |  |  |  |  | 
GCCGGA |  | 1.59 fold enrichment (6-mer frequency, TF over GST control) | 1.16 fold enrichment (6-mer frequency, TF over GST control) |  | 1 fold enrichment (6-mer frequency, TF over GST control) | 1.17 fold enrichment (6-mer frequency, TF over GST control) | 1.27 fold enrichment (6-mer frequency, TF over GST control) | 1.08 fold enrichment (6-mer frequency, TF over GST control) | 1.01 fold enrichment (6-mer frequency, TF over GST control) | 1.11 fold enrichment (6-mer frequency, TF over GST control) | 1.05 fold enrichment (6-mer frequency, TF over GST control) | 1.07 fold enrichment (6-mer frequency, TF over GST control) | 1.01 fold enrichment (6-mer frequency, TF over GST control) | 1.37 fold enrichment (6-mer frequency, TF over GST control) | 1.1 fold enrichment (6-mer frequency, TF over GST control) | 1.07 fold enrichment (6-mer frequency, TF over GST control)
